# This excerpt belongs to a sample that is enriched for the strongest signals.
# Tests used:
# Assay in all cases: glycan array binding signal (z-score within array); higher = stronger binding
# Conditions in all cases: glycan notation: IUPAC condensed, linker removed
# [1] = biological target: Fuc(a1-2)Gal(b1-4)GlcNAc(b1-3)Gal(b1-4)GlcNAc(b1-2)Man(a1-3)[Fuc(a1-2)Gal(b1-4)GlcNAc(b1-3)Gal(b1-4)GlcNAc(b1-2)Man(a1-6)]Man(b1-4)GlcNAc(b1-4)GlcNAc
# In short: (§1)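 Negative Z-scores can be read as non-binding. The Z-score is calculated within each array and then averaged across arrays of one protein sequence at different concentrations or buffers and across linkers. Arrays, 3228 in all, were curated from the Consortium for Functional Glycomics database and kept only where the protein sequence was available.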
# [2] = biological target: Fuc(a1-2)Gal(b1-4)[Fuc(a1-3)]GlcNAc(b1-3)Gal(b1-4)[Fuc(a1-3)]GlcNAc(b1-3)Gal(b1-4)[Fuc(a1-3)]GlcNAc
# In short: as §1
# [3] = biological target: Fuc(a1-2)Gal(b1-4)[Fuc(a1-3)]GlcNAc(b1-3)GalNAc
# In short: as §1
# [4] = biological target: Fuc(a1-2)Gal6S(b1-4)Glc6S
# In short: as §1
# [5] = biological target: Fuc(a1-3)[Gal(b1-4)]GlcNAc(b1-6)GalNAc
# In short: as §1
# Gal(a1-2)Gal = biological target: Gal(a1-2)Gal
# In short: as §1
# Gal(a1-3)Gal(b1-3)GlcNAc = biological target: Gal(a1-3)Gal(b1-3)GlcNAc
# In short: as §1
# Gal(a1-3)Gal(b1-4)Glc = biological target: Gal(a1-3)Gal(b1-4)Glc
# In short: as §1
# Gal(a1-4)GlcNAc = biological target: Gal(a1-4)GlcNAc
# In short: as §1
# Gal(b1-2)Gal = biological target: Gal(b1-2)Gal
# In short: as §1
# Gal(b1-3)Gal = biological target: Gal(b1-3)Gal
# In short: as §1
# Gal(b1-3)GalNAc = biological target: Gal(b1-3)GalNAc
# In short: as §1
# [6] = biological target: Gal(b1-3)[Fuc(a1-4)]GlcNAc(b1-6)GalNAc
# In short: as §1
# [7] = biological target: Gal(b1-4)GalNAc(b1-3)[Fuc(a1-2)]Gal(b1-4)GlcNAc
# In short: as §1
# [8] = biological target: Gal(b1-4)GlcNAc(b1-3)Gal(b1-4)GlcNAc(b1-2)Man(a1-3)[Gal(b1-4)GlcNAc(b1-3)Gal(b1-4)GlcNAc(b1-2)Man(a1-6)]Man(b1-4)GlcNAc(b1-4)GlcNAc
# In short: as §1
# [9] = biological target: Gal(b1-4)GlcNAc(b1-3)Gal(b1-4)GlcNAc(b1-2)Man(a1-3)[Gal(b1-4)GlcNAc(b1-3)Gal(b1-4)GlcNAc(b1-2)Man(a1-6)]Man(b1-4)GlcNAc(b1-4)[Fuc(a1-6)]GlcNAc
# In short: as §1
# [10] = biological target: Gal(b1-4)GlcNAc(b1-3)Gal(b1-4)GlcNAc(b1-2)[Gal(b1-4)GlcNAc(b1-3)Gal(b1-4)GlcNAc(b1-6)]Man(a1-6)[Gal(b1-4)GlcNAc(b1-3)Gal(b1-4)GlcNAc(b1-2)Man(a1-3)]Man(b1-4)GlcNAc(b1-4)[Fuc(a1-6)]GlcNAc
# In short: as §1
# [11] = biological target: Gal(b1-4)GlcNAc(b1-3)Gal(b1-4)GlcNAc(b1-3)Gal(b1-4)GlcNAc(b1-2)Man(a1-3)[Gal(b1-4)GlcNAc(b1-3)Gal(b1-4)GlcNAc(b1-3)Gal(b1-4)GlcNAc(b1-2)Man(a1-6)]Man(b1-4)GlcNAc(b1-4)GlcNAc
# In short: as §1
# [12] = biological target: Gal(b1-4)GlcNAc(b1-3)[Gal(b1-4)GlcNAc(b1-6)]Gal(b1-4)GlcNAc
# In short: as §1
# [13] = biological target: Gal(b1-4)GlcNAc(b1-3)[GlcNAc(b1-6)]Gal(b1-4)GlcNAc
# In short: as §1
# Gal(b1-4)GlcNAc6P = biological target: Gal(b1-4)GlcNAc6P
# In short: as §1
# Gal(b1-6)Gal = biological target: Gal(b1-6)Gal
# In short: as §1
# Gal3S(b1-3)GlcNAc = biological target: Gal3S(b1-3)GlcNAc
# In short: as §1
# Gal3S(b1-4)Glc = biological target: Gal3S(b1-4)Glc
# In short: as §1
# Gal3S6S(b1-4)GlcNAc6S = biological target: Gal3S6S(b1-4)GlcNAc6S
# In short: as §1
# GalNAc(b1-3)Gal = biological target: GalNAc(b1-3)Gal
# In short: as §1
# [14] = biological target: GalNAc(b1-4)GlcNAc(b1-2)Man(a1-3)[GalNAc(b1-4)GlcNAc(b1-2)Man(a1-6)]Man(b1-4)GlcNAc(b1-4)GlcNAc
# In short: as §1
# GalNAc(b1-4)GlcNAc6S = biological target: GalNAc(b1-4)GlcNAc6S
# In short: as §1
# Glc(a1-6)Glc(a1-6)Glc = biological target: Glc(a1-6)Glc(a1-6)Glc
# In short: as §1
# GlcA(b1-6)Gal = biological target: GlcA(b1-6)Gal
# In short: as §1
binder,measurement,setting,value
LngA (Escherichia coli) (protein) MLSVYNRTQKFKAEARKKIAKYHELRKQRGMSLLEVIIVLGIIGTIAAGVVILAQRAFDSRAVTDLVTNTNTVRVRMKDAYQRDGKYPDFVDPLSLTANTIKTDTSGIPAAQLVQLGKITPDEVRNNISGDFIAIGGALTSNGAQVKKGFAIELNGLSQEQCRSILGQVGNNWEYVAIGTSASGSYAMTATGVDMSVAASTTVLRSLGNNGQTTLTADKILSTCTAQVNSITLGSR,glycan array binding signal (z-score),[1],-0.248
same,glycan array binding signal (z-score),[2],-0.414
same,glycan array binding signal (z-score),[3],0.215
same,glycan array binding signal (z-score),[4],0.398
same,glycan array binding signal (z-score),[5],-0.182
same,glycan array binding signal (z-score),Gal(a1-2)Gal,0.247
same,glycan array binding signal (z-score),Gal(a1-3)Gal(b1-3)GlcNAc,2.92
same,glycan array binding signal (z-score),Gal(a1-3)Gal(b1-4)Glc,-0.144
same,glycan array binding signal (z-score),Gal(a1-4)GlcNAc,-0.206
same,glycan array binding signal (z-score),Gal(b1-2)Gal,2.94
same,glycan array binding signal (z-score),Gal(b1-3)Gal,-0.316
same,glycan array binding signal (z-score),Gal(b1-3)GalNAc,-0.143
same,glycan array binding signal (z-score),[6],-0.438
same,glycan array binding signal (z-score),[7],-0.632
same,glycan array binding signal (z-score),[8],3.2
same,glycan array binding signal (z-score),[9],-0.289
same,glycan array binding signal (z-score),[10],4.27
same,glycan array binding signal (z-score),[11],3.43
same,glycan array binding signal (z-score),[12],-0.205
same,glycan array binding signal (z-score),[13],-0.507
same,glycan array binding signal (z-score),Gal(b1-4)GlcNAc6P,4.74
same,glycan array binding signal (z-score),Gal(b1-6)Gal,0.393
same,glycan array binding signal (z-score),Gal3S(b1-3)GlcNAc,-0.1
same,glycan array binding signal (z-score),Gal3S(b1-4)Glc,4.16
same,glycan array binding signal (z-score),Gal3S6S(b1-4)GlcNAc6S,2.24
same,glycan array binding signal (z-score),GalNAc(b1-3)Gal,0.532
same,glycan array binding signal (z-score),[14],-0.153
same,glycan array binding signal (z-score),GalNAc(b1-4)GlcNAc6S,-0.467
same,glycan array binding signal (z-score),Glc(a1-6)Glc(a1-6)Glc,0.075
same,glycan array binding signal (z-score),GlcA(b1-6)Gal,0.408

# From the supplement of paper PMC8728848
